Bioassay records from PubChem.
D3 ag – agonists of human D3 dopamine receptor; P35462; D3R DiscoveRx beta-arrestin cells, luminescence, 90 min; max activation, %; hit rate 0.58% among 410,000; AID 652048; in the data active means max activation above about 30%
Target sequence (P35462 whole entry, looked up): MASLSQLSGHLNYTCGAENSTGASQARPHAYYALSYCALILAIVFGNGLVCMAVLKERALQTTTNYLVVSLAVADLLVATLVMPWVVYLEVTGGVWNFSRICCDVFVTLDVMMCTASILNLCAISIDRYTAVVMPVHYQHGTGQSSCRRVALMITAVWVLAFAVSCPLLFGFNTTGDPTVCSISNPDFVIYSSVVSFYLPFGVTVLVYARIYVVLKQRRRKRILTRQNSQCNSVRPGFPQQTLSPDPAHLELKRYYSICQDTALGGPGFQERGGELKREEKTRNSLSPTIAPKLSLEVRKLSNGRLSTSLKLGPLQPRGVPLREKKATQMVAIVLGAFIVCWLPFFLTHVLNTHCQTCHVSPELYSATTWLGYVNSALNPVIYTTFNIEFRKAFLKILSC
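Agonist-mode cell screen: cells plated at 1500/well and incubated overnight at 37 °C, then exposed to library compounds for 90 min at 37 °C. Detection reagent was added for 30–60 min at room temperature, and luminescence was read.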
SW480 rerep – inducers of DNA re-replication in SW480 colon cancer cells; hit rate 1.8% among 340,000; SW480 DNA re-replication, Hoechst DNA content imaging, 48 h; Potency, µM (top dose mostly 46.1 µM), actives largely listed as activators; further: nearly all actives have a fitted effect of over 55% in size
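Quantitative HTS format with DMSO vehicle controls; 48 hr drug incubation at 37 C, then 40 min Hoechst staining and scanning imager measurement at 405 nm excitation.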
KB-3-1 tox – kills parental KB-3-1 adenocarcinoma cells | KB-3-1 viability, CellTiter-Glo ATP luminescence, 72 h | Potency, µM (doses to about 46.1 µM), most hits filed as cytotoxic | hit rate 1.4% among 400,000 | AID 1347075; further: nearly all actives have a fitted effect of over 60% in size
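Cells are dispensed, compounds pinned in, plates held at 37 °C for 72 h, then CellTiter-Glo is added and luminescence read after 10 minutes. Cell line: parental KB-3-1 in phenol-red-free DMEM, 10% FBS.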
D3 antag – D3 dopamine receptor (human) antagonism | max response, negative = inhibition, % | hit rate 2.5% among 360,000 | D3R cells, DiscoveRx beta-arrestin luminescence, antagonist mode; hits give low values; in the data active means max response below about -50%; inconclusive means no clear call, values can overlap the other calls
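Cells plated overnight at 1500 cells/well, then exposed to library compounds with dopamine controls for 90 minutes at 37 degrees C. DiscoveRx reagent added for 30–60 minutes at room temperature; luminescence read, quantitative HTS format.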
KB-V1 MDR tox – KB-V1 MDR subline cytotoxicity. KB-V1 MDR cells viability, CellTiter-Glo, 72 h. Potency, µM (titrated, usually from 46.1 µM), usual class: cytotoxic. hit rate 3.4% among 400,000; further: nearly all actives have a fitted effect of over 60% in size
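Following 72 h at 37 degrees C with compound, KB-V1 cell viability was read by CellTiter-Glo luminescence, medium being phenol-red-free DMEM plus 10% FBS; concentration-response parameters came from normalized, curve-fitted qHTS data.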
MCF10A rerep – inducers of DNA re-replication in MCF 10A breast cells; Potency, µM (doses to about 46.1 µM), actives largely listed as activators; hit rate 2.9% among 350,000; MCF 10A DNA re-replication, Hoechst nuclear intensity, 48 h; further: nearly all actives have a fitted effect of over 50% in size
Of the large screens only hits and unclear results are named; the others gave an inactive call. A selection: hits, their analogues and other compounds. The true share with any hit is near 8.9%. Unless noted, the call rests on the fitted dose curve; in most records, active means well fitted curve in the direction sought with a large enough effect; inconclusive means small, poorly fitted or top-dose-only effect, or another doubt; inactive means no such curve, though single readings can be large; an effect the other way counts as inactive or inconclusive.

S=c1[nH]nc(COc2ccccc2)n1/N=C/c1ccc(Cl)c(Cl)c1	MCF10A rerep inconclusive
OC(CSc1ccccc1Cl)CN1CCN(c2ccccc2F)CC1 (configuration not stated)	KB-3-1 tox inconclusive, D3 antag -67, MCF10A rerep inconclusive
COc1ccccc1NC(=O)Cn1c(=O)n(Cc2cccs2)c(=O)c2cccnc21	none (no result: SW480 rerep, D3 antag, MCF10A rerep)
FC(F)(F)Oc1ccccc1C(c1nnnn1-c1ccc2c(c1)OCCO2)N1CCN(C/C=C/c2ccccc2)CC1 (configuration not stated)	D3 antag -57.2, KB-V1 MDR tox inconclusive (no result: SW480 rerep, MCF10A rerep)
CC(C)(C)OC(=O)NCCCC[C@H](NC(=O)c1nc[nH]c1C(=O)NCc1ccccc1)C(=O)OC(C)(C)C	KB-3-1 tox inconclusive, MCF10A rerep inconclusive
O=C(NC1CC1(c1ccccc1)c1ccccc1)c1ccccc1 (configuration not stated)	KB-3-1 tox inconclusive, KB-V1 MDR tox 16µM
Cc1ccccc1OCc1nc2ccccc2c(=O)n1/N=C/c1c[nH]c2ccccc12	SW480 rerep inconclusive, MCF10A rerep 16.4µM
Cc1ccc(C(=O)C(C)CN2CCCCC2)cc1 (configuration not stated)	none (no result: KB-3-1 tox, D3 antag, KB-V1 MDR tox)
COc1ccc(CNc2cc(C)ccc2C)c(OC)c1OC	KB-V1 MDR tox 14.6µM
COC(=O)[C@]12CCCCC=C1N(Cc1ccc3c(c1)OCO3)C(=O)[C@H](CC(=O)NCc1cccc(C(F)(F)F)c1)C2	KB-V1 MDR tox inconclusive (no result: SW480 rerep, MCF10A rerep)
CN(Cc1cnc2nc(N)nc(N)c2n1)c1ccc(C(=O)NC(CCC(=O)O)C(=O)O)cc1 (configuration not stated)	KB-3-1 tox 0.0052µM, KB-V1 MDR tox inconclusive
CCn1c(SCC(=O)Nc2cc(C)ccc2F)nnc1-c1ccccc1O	none (no result: SW480 rerep, D3 antag, MCF10A rerep)
S=c1[nH]nc(C2CCCCC2)n1/N=C/c1ccc(Br)cc1	MCF10A rerep inconclusive
COc1ccc(N2CCN(C(=O)CN3CCN(c4nc(-c5ccc(F)cc5)cs4)CC3)CC2)cc1	SW480 rerep inconclusive, KB-3-1 tox 23µM, KB-V1 MDR tox inconclusive, MCF10A rerep inconclusive
COC(=O)C1=C(C)N(Cc2ccccc2)C(=NCc2ccc(OC)cc2)N[C@H]1c1ccccc1	D3 antag -54.3, KB-V1 MDR tox inconclusive, MCF10A rerep inconclusive
C[C@@H](NC(=O)c1nc[nH]c1C(=O)NCC(=O)OCc1ccccc1)c1ccccc1	D3 ag 47.2
CCn1c(=S)sc2c(=O)n(CC(=O)Nc3ccccc3)c(C)nc21	KB-V1 MDR tox inconclusive
Cc1cccc(C)c1OCC(=O)NCC1(N(C)C)CCCCC1	none (no result: SW480 rerep, D3 antag, MCF10A rerep)
CCOC(=O)c1c(-c2ccccc2Cl)csc1NC(=O)c1cc(S(=O)(=O)N2CCOCC2)ccc1C	KB-V1 MDR tox 10.3µM, MCF10A rerep inconclusive
O=[N+]([O-])c1ccc(C2CCCC/C2=N\OCc2cccc(F)c2)c([N+](=O)[O-])c1 (configuration not stated)	KB-V1 MDR tox 10.3µM
COC(=O)c1cc2sccc2n1Cc1nc(-c2cccc(Br)c2)oc1C	KB-V1 MDR tox inconclusive (no result: SW480 rerep, D3 antag, MCF10A rerep)
CCc1ccc([C@@H]2CC=C(C(=O)O)[C@H](c3ccc(Cl)cc3)N2S(=O)(=O)c2ccc(C)cc2)cc1	MCF10A rerep 13µM
O=C([C@@H]1CCCN1C1=NS(=O)(=O)c2ccccc21)N1CCN(c2ccccc2)CC1	none (no result: SW480 rerep, MCF10A rerep)
Cc1cccc(CCn2c(=O)c3ccccc3n(Cc3ccccc3C)c2=O)c1	none (no result: SW480 rerep, D3 antag, MCF10A rerep)
Cn1cc(C(=O)N2CCN(c3cccc(C(F)(F)F)c3)CC2)c2c3ccccc3n(C)c2c1=O	KB-3-1 tox inconclusive, KB-V1 MDR tox inconclusive (no result: SW480 rerep, D3 antag, MCF10A rerep)
O=C(CSc1nnc(-c2cccs2)n1-c1ccccc1)N1CCCc2ccccc21	KB-V1 MDR tox 16.4µM, MCF10A rerep inconclusive
CCc1ccc(-c2cc(C)no2)cc1S(=O)(=O)N1CCN(c2cccc(Cl)c2)CC1	KB-3-1 tox 3.7µM, KB-V1 MDR tox inconclusive (no result: SW480 rerep, D3 antag, MCF10A rerep)
COc1ccc(C(=O)/C=C/c2ccccc2)c(OC)c1	KB-3-1 tox inconclusive, MCF10A rerep inconclusive
Cn1cc([N+](=O)[O-])c(C(=O)Nc2nc(-c3ccc(Cl)cc3)cs2)n1	SW480 rerep 5.8µM, KB-3-1 tox 6.5µM, KB-V1 MDR tox 13µM, MCF10A rerep 5.2µM
CCOc1ccccc1NC(=O)C(=O)NCC(c1cccnc1)N1CCN(c2ccccc2)CC1 (configuration not stated)	KB-3-1 tox inconclusive (no result: SW480 rerep, D3 antag, MCF10A rerep)
Cc1ccc2c(c1)[C@H]1[C@H](CO2)[C@H](c2ccccc2)[C@]2(C)C(=O)Nc3ccc(Cl)cc3C(=O)N12	SW480 rerep 15µM, KB-3-1 tox inconclusive, KB-V1 MDR tox inconclusive, MCF10A rerep inconclusive
c1nc(N2CCC(N3CCCC3)CC2)c2cc(-c3ccc4c(c3)OCO4)ccc2n1	none (no result: D3 ag, SW480 rerep, D3 antag, MCF10A rerep)
CCc1ccc(-c2cn3c(n2)sc2cc(C(=O)NCCC4=CCCCC4)ccc23)cc1	none (no result: SW480 rerep, KB-3-1 tox, D3 antag, KB-V1 MDR tox, MCF10A rerep)
O=C(NC1CCCCC1)c1noc2c1CCCCC2	KB-V1 MDR tox inconclusive
Cn1cc(CNCc2ccccc2OCC(O)CN2CCc3ccccc3C2)cn1 (configuration not stated)	KB-3-1 tox inconclusive, D3 antag -71
CCCc1cc(=O)oc2c(C)c3c(cc12)CN(CCc1ccc(Cl)cc1)CO3	none (no result: SW480 rerep, D3 antag, MCF10A rerep)
Cc1onc(-c2c(F)cccc2Cl)c1C(=O)N[C@@H]1C(=O)N2[C@@H]1SC(C)(C)[C@@H]2C(=O)O	none (no result: SW480 rerep, KB-3-1 tox, D3 antag, KB-V1 MDR tox, MCF10A rerep)
CCCOC(=O)c1ccc2c(c1)C(=O)N(c1ccccc1)C2=O	SW480 rerep 16µM, MCF10A rerep inconclusive
Cc1ccc(-c2nc(NC(=O)c3nn(C)cc3[N+](=O)[O-])sc2C)cc1C	SW480 rerep 1.5µM, KB-3-1 tox inconclusive, KB-V1 MDR tox 15µM, MCF10A rerep inconclusive
Cc1ccc(C(=O)N/C(=C/c2ccc(-c3cc(C(F)(F)F)ccc3Cl)o2)C(=O)NCc2cccnc2)cc1	KB-3-1 tox inconclusive, KB-V1 MDR tox 9.2µM
CCc1cc2c(Sc3nc4ccccc4s3)ncnc2s1	SW480 rerep inconclusive, KB-3-1 tox 12µM, KB-V1 MDR tox inconclusive, MCF10A rerep inconclusive
COc1ccc(-c2nc(Cn3c(=O)cc(-c4ccccc4)c4c(C)nn(C)c43)c(C)o2)cc1OC	KB-3-1 tox inconclusive (no result: SW480 rerep, D3 antag, MCF10A rerep)
COc1ccccc1C(c1nnnn1Cc1ccccc1)N1CCN(C2CCCC2)CC1 (configuration not stated)	D3 antag -58, MCF10A rerep inconclusive
CCC(=O)Nc1cccc(-c2cn3ccccc3n2)c1	none
C=CCNc1nc(Nc2ccc(OC)c(OC)c2)c2sc(-c3ccccc3)cc2n1	KB-3-1 tox 2.06µM, D3 antag inconclusive, KB-V1 MDR tox inconclusive (no result: SW480 rerep, MCF10A rerep)
Cc1ccc(S(=O)(=O)NCC(=O)OC(C)C(=O)NC(=O)NC2CCCCC2)cc1C (configuration not stated)	KB-V1 MDR tox inconclusive
